Source: PubChem BioAssay AID1259398 (Fisher Drug Discovery Resource Center, 2018)
“And” between values parts separate entries of the source, which are not always exact repeats. Equal entries are not always repeated. The whole screen tested about 290,000 compounds, of which about 230 (0.079%) were called active. The entries come from a sample that favours actives as a whole. A number with no mark means an inactive call. No stated cut-off is given here; in the data, active means inhibition above about 40%; inactive means the rest.

target: Cyclic GMP-AMP synthase (Homo sapiens) (UniProt Q8N884); test: Primary biochemical luminescence assay for human cyclic GMP-AMP synthase inhibitors (AID 1259398); settings: recombinant h-cGAS, ATP depletion, Kinase-Glo luminescence; at 12.5 µM; hits give high values;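 further: 0% = vehicle reaction and 100% = reaction without DNA for no activity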
Sequence (Q8N884 whole entry, looked up): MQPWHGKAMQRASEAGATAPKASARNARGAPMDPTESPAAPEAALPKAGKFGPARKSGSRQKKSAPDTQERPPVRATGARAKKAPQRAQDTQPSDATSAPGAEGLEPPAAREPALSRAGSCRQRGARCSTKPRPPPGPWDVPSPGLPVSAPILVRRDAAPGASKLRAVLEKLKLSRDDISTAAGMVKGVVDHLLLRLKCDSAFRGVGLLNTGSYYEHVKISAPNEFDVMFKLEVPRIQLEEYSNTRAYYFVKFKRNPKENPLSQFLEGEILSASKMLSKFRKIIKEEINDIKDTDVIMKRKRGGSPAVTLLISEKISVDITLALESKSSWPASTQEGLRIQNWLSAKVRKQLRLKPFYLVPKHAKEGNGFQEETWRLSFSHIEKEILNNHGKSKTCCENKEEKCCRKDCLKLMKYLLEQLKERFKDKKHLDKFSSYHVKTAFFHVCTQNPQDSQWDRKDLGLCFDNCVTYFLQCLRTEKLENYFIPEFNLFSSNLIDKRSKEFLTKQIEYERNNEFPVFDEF

| Structure (SMILES) | inhibition |
| --- | --- |
| c1ccc(Cc2nn3c(Cn4cnc5ccccc54)nnc3s2)cc1 | -1.85% |
| N#CC1C(=N)SC(=N)C(C#N)C1c1ccco1 (stereo not drawn) | 53.9% (active) |
| Cc1cc(C)n(CC(=O)N2CC[C@@H]3CN(S(C)(=O)=O)[C@@H]3C2)n1 | 66.4% (active) |
| CC(C)C(=O)N1CCC1(C)C(=O)Nc1ccccn1 (stereo not drawn) | -6.44% |
| CC(C)CN(CC(C)C)C(=O)c1cccnc1Nc1cccc(C(F)(F)F)c1 | -2.78% |
| C=CCN(Cc1ccccc1OC)C(=O)c1ccc(NC(C)=O)cc1 | 0.115% |
| CCc1c(C(=O)N2CCCC2)c(CC(C)C)nn1-c1ccc(Cl)cc1 | -4.87% |
| CN1CCN(C(=O)c2cc(COc3ccc(-n4cncn4)cc3)on2)CC1c1ccccc1 (stereo not drawn) | -7.12% and -3.64% |
| COc1ccc(-n2nnnc2SCCC#N)cc1 | -7.16% |
| Cn1c(CC2CCNCC2)nnc1SCc1noc(C2CCCO2)n1 (stereo not drawn) | -3.73% |
| O=C(O)CSc1nnc(CCc2ccccc2)n1-c1cccnc1 | -3.94% |
| O=C(NC(Cc1ccccc1)C(=O)Nc1nnc(-c2cccc(Cl)c2)s1)c1cccc(C(F)(F)F)c1 (stereo not drawn) | -8.87% |
| C=CCn1c(SCC(=O)c2cc(C)n(Cc3ccco3)c2C)nc2sc(C)c(C)c2c1=O | -4.88% |
| CC(=O)N1CCN(C(=O)COC(=O)c2ccc3ccccc3c2O)CC1 | -3.7% |
| CC1(C)C(c2ccc(Cl)cc2)=[N+]([O-])C(C)(C)C(c2ccc(Cl)cc2)=[N+]1[O-] | -4.69% |
| CCn1ncc(C(=O)N2CC[C@@H]3CN(S(C)(=O)=O)[C@@H]3C2)c1C | -7.55% |
| N#Cc1ccsc1NC(=O)c1cc(Cl)c2c(c1)OCO2 | 0.691% |
| N#CCCN(CCC#N)Cn1c(=O)oc2cc(Br)ccc21 | -6.19% |
| COc1cc(=O)n(-c2ccccc2C)nc1C(=O)NC(c1ccccc1)c1ccccc1 | -0.757% |
| Cc1sc2ncn(CC(=O)O)c(=O)c2c1C | -2.86% |
| COc1cccc(C2Nc3ccccc3N=C3CC(C)(C)CC(=O)C32)c1OC (stereo not drawn) | -3.94% |
| O=C(NC1CCC1)c1ccc(-c2cc(-c3cccc(C(F)(F)F)c3)n[nH]2)cc1 | -8.56% |
| Clc1ccccc1Cn1ncc2c(N3CCN(CCOc4cccc5ccccc45)CC3)ncnc21 | -10.9% |

| Structure (SMILES) | inhibition |
| --- | --- |
| O=C1NC(C(=O)N2Cc3cnc(-c4ccccc4)nc3C2)CO1 (stereo not drawn) | -0.988% |
| COc1cccc(-c2nn(Cc3ccccc3)c(=O)c3nc(C)sc23)c1 | -0.0493% |
| O=C(Cc1csc(SCC(=O)c2ccccc2)n1)NCCC1=CCCCC1 | 7.3% |
| Cc1nn(C)c(C)c1CN(C(=O)C1CC(=O)N(CC(C)C)C1)C1CC1 (stereo not drawn) | -3.8% |
| COCCCN(CC(=O)N(Cc1ccc2c(c1)OCO2)Cc1cccs1)C(=O)C1C[C@H]1c1ccccc1 (stereo partly drawn) | -8.64% |
| Cn1c(=O)[nH]c(=O)c2c1nc(N1CCN(Cc3ccccc3)CC1)n2Cc1cccc(Cl)c1 | -7.67% |
| O=[N+]([O-])c1cc(S(=O)(=O)C(F)(F)F)ccc1N1CCCC1 | -6.28% |
| O=C1CN(C(=O)C2CCCC2)CC(O)CN1Cc1cccc(F)c1 (stereo not drawn) | 11.5% |
| CS(=O)(=O)N1CCCC(NCc2ccc(-c3ccc(C(F)(F)F)cc3)o2)C1 (stereo not drawn) | -7.61% |
| O=C(NCCc1ccco1)c1ccc2c(c1)OCO2 | 1.62% |
| CCCCS(=O)(=O)N1CCCN(c2nc(CCC)nc3onc(-c4cccc(C(F)(F)F)c4)c23)CC1 | -3.14% |
| Fc1cc(F)cc(-c2cncc(COc3ccc(F)cc3F)c2)c1 | 1.15% |
| COc1cccc(CSc2nnc(CNC(=O)Nc3cc(C(F)(F)F)cc(C(F)(F)F)c3)n2-c2ccc(C)cc2)c1 | -18% |
| NC(=O)COc1ccc(C(=O)N2CCCC2CCc2ccccc2)cc1 (stereo not drawn) | -3.77% |
| N#Cc1cccc(NC(=O)CN(Cc2ccco2)Cc2cccs2)c1 | -0.473% |
| Cc1cc(=O)n(-c2ccc(S(=O)(=O)O)cc2C)[nH]1 | -8.43% |
| O=C(Nc1nnc(-c2ccc(Cl)cc2)s1)C1CCCN1S(=O)(=O)c1ccc(F)cc1 (stereo not drawn) | -2.72% |
| CCOC(=O)c1[nH]c(C)c(C(=O)C(C)N(CCOC)C(=O)Nc2c(C)cccc2C)c1C (stereo not drawn) | -3.12% |
| Cc1ccc(Nc2nc(Nc3cccc(F)c3)nc3nccnc23)cc1Cl | -0.96% |
| CCOc1cccc(-c2ccc(Nc3ccc(OC)cc3C)nc2)c1 | -0.0439% |
| O=C(NC1CCN(c2ccccc2C(=O)NCc2cccc(C(F)(F)F)c2)CC1)c1ccccc1F | -3.47% |
| O=S1(=O)N=C(Nc2ccccc2Cl)c2ccccc21 | -4.92% |
| CC[N+](C)(CC)CCC[n+]1c(-c2ccccc2)c2cc(N)ccc2c2ccc(N)cc21 | 57.3% (active) |

| Structure (SMILES) | inhibition |
| --- | --- |
| C=CC(=O)Nc1ccc2ncnc(Nc3ccc(OCc4cccc(F)c4)c(Cl)c3)c2c1 | 43.2% (active) |
| COCC(=O)Nc1ccccc1C(=O)N1CC(C)CC(C)C1 (stereo not drawn) | -11.9% |
| CC(C)(CNC(=O)c1cc2cccc(F)c2o1)C1CCCCO1 (stereo not drawn) | -5.71% |
| Cc1cccc(C2SCC(=O)N2CC(=O)NCc2ccncc2)c1 (stereo not drawn) | -4.08% |
| Cc1ccc(-c2cc(C(=O)O)[nH]n2)c(C)c1 | -5.69% |
| CC(C)(C)c1cc2nc(-c3ccccc3)cc(C(=O)NC3CCCCNC3=O)n2n1 (stereo not drawn) | 1.91% and -3.83% |
| N#CC1C(=N)SC(=N)C(C#N)C1c1ccnc2ccccc12 (stereo not drawn) | -1.27% |
| Cc1noc(C)c1S(=O)(=O)N1CCCC1c1ccccn1 (stereo not drawn) | -4.73% |
| CC(=O)Nc1ccccc1N1C(=O)c2ccc(-c3nc4ccccc4c(=O)o3)cc2C1=O | 0.929% |
| CCCc1c(C(=O)NCc2cccnc2)cnn1-c1ccccc1C | -8.73% |
| O=C(CCCOc1cccc(Cl)c1Cl)N1CCN(C2CCOC2)CC1 (stereo not drawn) | -4.45% |
| CCC(C)(C)NC(=O)[C@H](CC(C)C)N1CC[C@@]2(CCCN2C(=O)CCC(C)=O)C1=O | 0.355% |
| CCOC(=O)c1ccc(NC(=O)Cn2c(-c3nnc(C(C)C)o3)cc3ccccc32)cc1 | -1.71% |
| Cc1ccc(S(=O)(=O)N2CCCC2c2nc3ccccc3[nH]2)c(C)c1 (stereo not drawn) | -4.68% |
| COc1ccc(CCN(Cc2ccc(C)s2)C(=O)CN(CC2CCCO2)S(=O)(=O)c2c(C)cc(C)cc2C)cc1OC (stereo not drawn) | -7.86% |
| COc1cc2c(cc1OC)C(C(C)NS(=O)(=O)c1ccccc1)N(Cc1ccccc1F)CC2 (stereo not drawn) | -1.82% |
| Cc1cccc(Cn2cccc2CN(Cc2ccc(F)cc2)C2CCCCC2)c1 | -1.66% |
| Cc1c(C(=O)N2CCc3[nH]nc(-c4ccccc4)c3C2)[nH]c2c(F)cccc12 | -6.74% |
| Cc1ccccc1N(CCCN1C(=O)c2cccc3cccc(c23)C1=O)C(=O)c1ccc([N+](=O)[O-])cc1 | -1.77% |
| COc1cc(C(=O)Nc2oc3ccccc3c(=O)c2-c2ccccc2)cc(OC)c1OC | -4.49% |
| O=C(c1cc(Cn2ccc3ccccc32)[nH]n1)N1CCCC1c1nccs1 (stereo not drawn) | -1.07% |
| CCN1CCN(c2ccccc2NS(=O)(=O)c2cc(Br)ccc2OC)CC1 | -2.43% |
